These results are taken from PubChem BioAssay (NCATS).

Experiment [1] in a line: AP1 Signaling Pathway (AID 357; active = well fitted curve in either direction with a large enough effect, not every such curve was filed as active; note: % is set by controls: 0 for no effect and ±100 for the full control effect). The note with it: ME-180 AP-1-bla reporter, EGF-induced, beta-lactamase ratio, 5 h; at 38 µM (top of the series). The method in brief:
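AP-1-bla ME-180 cells with beta-lactamase reporter under AP-1 response element, stimulated with EC50 EGF; compounds titrated, 5 hours at 37 degrees Celsius. CCF4 read at 460/530 nm ratio; positive and negative modulators judged by AC50.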

A short description of experiment [2]: Stat Signaling Pathway (AID 446; active = well fitted curve in either direction with a large enough effect, not every such curve was filed as active;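 note: ME-180 cervical cancer cells given 40 pM IL-6 alongside compound; SIE-controlled beta-lactamase reporter measured as 460/530 nm FRET emission ratio; % is set by controls: 0 for no effect and ±100 for the full control effect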). The note with it: ME-180 SIE beta-lactamase reporter, IL-6 stimulated, 5 h; at 38 µM (top of the series). In a few lines: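 ME-180 SIE-bla cells; overnight plating; cpd + IL-6 40 pM, 5 h, 37 C; LiveBLAzer 2.5 h RT; 460/530 nm emission ratio. Normalized to 300 pM IL-6 and 125 nM JAK inhibitor controls.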
The target of experiment [3] is Glucocorticoid receptor (Homo sapiens) (UniProt P04150). In words: GR-GFP Redistribution (AID 450;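 active = compounds whose dose series gives a full or clear partial fitted curve of increased nuclear translocation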; note: potency is the fitted concentration of half-maximal effect). The note with it: U2OS GR-GFP nuclear translocation, laser cytometry, 2 h.
For experiment [4] the target is unchanged. In words: GR-EFC Redistribution (AID 451; calls by dose curve; note: potency is the fitted concentration of half-maximal effect). The note with it: CHO-K1 GR-EFC translocation, beta-gal luminescence, 2 h. In a few lines: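 Translocation of GR-ED fusion to nuclear EA restores b-gal, read by luminescence after 1 h room-temperature detection. Engineered CHO-K1 biosensor cells, 1,000/well, exposed 2 h at 37 C to titrations up to 46 uM final.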

The target in experiment [5] is Mitogen-activated protein kinase 10 (Mus musculus) (UniProt Q61831). In words: JNK3 AlphaScreen Assay (AID 530; active = well fitted curve in either direction with a large enough effect, not every such curve was filed as active;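 note: kinase came from lysate of stimulated human HepG2 cells; signal reports phosphorylation of biotinylated GST-cJun 1-79 at Ser73 with 10 µM ATP; % is set by controls: 0 for no effect and ±100 for the full control effect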). The method in brief: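 Room-temperature AlphaScreen kinase assay; pre-activated HepG2 lysate as JNK3 source, biotin-GST-cJun(1-79) substrate, 10 uM ATP, compound 15 min preincubation.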
A general note: In Alpha technology, singlet oxygen from a donor bead excites a nearby acceptor bead.

The target of experiment [6] is Guanine nucleotide-binding protein G(i) subunit alpha-1 (Homo sapiens) (UniProt P63096). In words: qHTS Assay for Inhibitors of RGS12 GoLoco Motif Activity (Green Fluorophore) (AID 879).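 Note: 0% = labeled peptide with Gαi1 and full inhibition = labeled peptide alone without protein; negative values mean loss of peptide binding seen as reduced polarization.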 The method in brief: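 Fluorescence polarization assay: 50 nM Gαi1 with 10 nM FITC-labeled RGS12 GoLoco peptide in 10 mM Tris pH 7.5, 150 mM NaCl, 0.1 mM GDP, 0.05% NP40, 10 min at room temperature with compound.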
For orientation: In qHTS, concentration-response curves come from the screen itself.

For experiment [7], the target named is Cytochrome P450 3A4 (Homo sapiens) (UniProt P08684). In words: qHTS Assay for Inhibitors and Substrates of Cytochrome P450 3A4 (AID 884). Note: potency is the fitted concentration of half-maximal effect; nearly all actives have a fitted effect of over 50% in size. In a few lines:
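20 nM human CYP3A4 with 25 uM Luciferin-PPXE (at KM) in 200 mM KPO4, preincubated 10 min with compound; NADPH regeneration started a 60 min RT reaction. Luciferin detected by luminescence, normalized to 57 uM ketoconazole as full inhibition.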

The target in experiment [8] is Cytochrome P450 2D6 (Homo sapiens) (UniProt P10635). In words: qHTS Assay for Inhibitors and Substrates of Cytochrome P450 2D6 (AID 891). Note: potency is the fitted concentration of half-maximal effect; nearly all actives have a fitted effect of over 60% in size. The method in brief:
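Human CYP2D6 (5 nM) with 30 uM Luciferin-ME EGE (at Km) in 100 mM KPO4, compound preincubated 10 min, then NADPH regeneration system for 60 min at room temperature. Luciferin read by luminescence; normalized to 1.43 uM quinidine.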

In experiment [9] the target is Cytochrome P450 2C19 (Homo sapiens) (UniProt P33261). In words: qHTS Assay for Inhibitors and Substrates of Cytochrome P450 2C19 (AID 899). Note: potency is the fitted concentration of half-maximal effect; nearly all actives have a fitted effect of over 60% in size. In a few lines:
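5nM enzyme + 10uM Luciferin-H EGE (=KM), 50mM KPO4; cpd pin-transferred, 10 min 37C; NADPH regen, 60 min 37C; stopped w/ luciferin detection reagent, 20 min; luminescence. Normalized to 57uM ketoconazole (AC100).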

Experiment [10] addresses Muscarinic acetylcholine receptor M1 (Rattus norvegicus) (UniProt P08482). In words: qHTS Assay for Antagonists of Acetylcholine Muscarinic M1 Receptor: Kinetic Measurement of Intracellular Calcium Response (AID 943). Note: potency is the fitted concentration of half-maximal effect; nearly all actives have a fitted effect of over 75% in size. The method in brief:
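Intracellular calcium flux, recorded with Fluo-4 in a kinetic plate reader, served as signal; the response to carbachol at EC80 (100 nM final) was taken as maximal over minimal fluorescence after a 10 min compound pre-incubation in rat M1-CHO cells.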

The target is the same in experiment [11]. In words: qHTS Assay for Antagonists of Acetylcholine Muscarinic M1 Receptor: Measurement of IP-One Response (AID 944). Note: potency is the fitted concentration of half-maximal effect; nearly all actives have a fitted effect of over 75% in size. In a few lines:
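Steps: plate transfected CHO-M1 cells overnight; add test compound, 10 min; add carbachol (200 nM, EC80) in stimulation buffer with LiCl; incubate 30 min; add labelled IP1 tracer and anti-IP1 antibody in lysis buffer; read HTRF after 10 min.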

Experiment [12] addresses Pyruvate kinase (Leishmania mexicana) (UniProt Q27686). In words: qHTS Validation Assay for Inhibitors of Leishmania Mexicana Pyruvate Kinase (AID 945).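 Note: 0% = DMSO only neutral control wells.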 In a few lines: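 qHTS eight-point titrations against 0.2 nM LmPYK (E451W) in imidazole buffer pH 7.2 with 0.5 mM PEP, 0.1 mM ADP; 1 h, room temperature. Readout: PKLight luminescence, normalized to neutral DMSO wells.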

In experiment [13] the target is Pyruvate kinase PKM (Homo sapiens) (UniProt P14618). In words: qHTS Assay for Activators of Human Muscle Pyruvate Kinase (AID 954; active = well fitted curve in the direction sought with a large enough effect, not every such curve was filed as active;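 note: 0% = uninhibited enzyme and -100% = no enzyme or full thiadiazolimine inhibition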). The method in brief: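 Luminescence from a luciferase ATP-detection/stop reagent reported PKM2 activity. Reactions contained 0.1 nM purified human enzyme, 0.5 mM PEP, 0.1 mM ADP and 7 mM MgCl2 at pH 7.2, run 1 h at RT.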
The target in experiment [14] is Alpha-galactosidase A (Homo sapiens) (UniProt P06280). In words: Counterscreen for Glucocerebrosidase Inhibitors: qHTS Assay for Human alpha-Galactosidase at pH 4.5 (AID 992). Note: 0% is about no effect. In a few lines:
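Enzyme at 2 nM final was combined with compound (0.7 nM to 77 uM) and 80 uM 4-methylumbelliferyl alpha-D-galactopyranoside in 50 mM citric acid, 0.005% Tween-20, pH 4.5. After 20 min at room temperature, fluorescence was read (Ex 365/Em 440 nm); AC50 came from Hill fits.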
In general terms: The purpose of a counterscreen is to sort out artefacts and off-target activity.

The target of experiment [15] is alpha-glucosidase (Oryza sativa, rice) (UniProt Q653V4). In words: Counterscreen for Glucocerebrosidase Inhibitors: qHTS Assay for Rice alpha-Glucosidase at pH 5.0 (AID 997).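 Note: 0% = full activity with enzyme and -100% = basal without enzyme.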 In a few lines:
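Rice alpha-glucosidase (4 nM final) with 400 uM 4-methylumbelliferyl-alpha-D-glucopyranoside in citrate buffer pH 5.0, 20 min at room temperature, stopped at pH 10; fluorescence 365/440 nm, compounds 0.7 nM–77 uM, AC50 from Hill fits.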

The target of experiment [16] is DNA dC->dU-editing enzyme APOBEC-3G (Homo sapiens) (UniProt Q9HC16). In words: qHTS for inhibitors of Vif-A3G interactions: Validation (AID 588379). Note: 0% is about no effect. The method in brief: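 HeLa cells stably expressing Vif and A3G-eYFP, 700 cells/well, incubated overnight at 37 deg C, then exposed to compound overnight at 37 deg C. Inhibition of Vif-mediated degradation read as increased yellow fluorescence (Ex 488/Em 500-530) by laser-scanning cytometry.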

In experiment [17] the test system is Zika virus NS2B-NS3 protease. In words: Primary screen GU AMC qHTS for Zika virus inhibitors (AID 1347154).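 For activity change, negative = inhibition: 0% = no-inhibitor control and -100% = no-enzyme control.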 Note: nearly all actives have a fitted effect of over 70% in size. Note: potency is the fitted concentration of half-maximal effect. The method in brief:
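Fluorogenic AMC-substrate cleavage by noncovalent NS2B-NS3 protease complex (25 nM, pH 8.0 Tris buffer with Tween 20) followed for 15 minutes at room temperature (~20% conversion). Percent inhibition from ex340/em450 signal change, fitted by 4-parameter Hill equation.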

The target in experiment [18] is Cytochrome P450 1A2 (Homo sapiens) (UniProt P05177). In words: p450-cyp1a2 (AID 410; calls by dose curve; note: potency is the fitted concentration of half-maximal effect;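 for activity change, negative = inhibition: -100% = full effect of reference inhibitor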). In a few lines:
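Inhibition was calculated relative to 57 uM furafylline (full inhibition). The reaction used human CYP1A2 at 20nM with Luciferin-ME at its Km, 100uM, driven by an NADPH-regenerating system for 60 min at room temperature.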

The target in experiment [19] is 3',5'-cyclic-AMP phosphodiesterase 4B (Homo sapiens) (UniProt Q07343). In words: qHTS Assay for Inhibitors of PDE-IV (AID 607; active = well fitted activation curve with a large enough effect in the main read-out, with a control signal flat, not every such curve was filed as active; note: % of control where 0% means no effect). The method in brief: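 ACTOne HEK293 cells carry a modified cAMP-gated CNG channel and express endogenous PDE4; plated 1000 cells/well, compounds up to 22.9 uM final. Membrane-potential dye fluorescence (ex 535/em 590) was read; parental cells received 10 uM forskolin + 100 uM RO 20-1724.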

Experiment [20] addresses Cytochrome P450 3A4 (Homo sapiens) (UniProt P08684). In words: qHTS Assay for Activators of Cytochrome P450 3A4 (AID 885). Note: nearly all actives have a fitted effect of over 65% in size. In a few lines:
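20nM CYP3A4 + 25uM Luciferin-PPXE (=KM), 200mM KPO4; cpd 10 min RT; NADPH regen, 60 min RT; stop w/ detection buffer, 20 min; luminescence. Normalized to 57 uM ketoconazole.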

Experiment [21] concerns the target Ubiquitin carboxyl-terminal hydrolase 1 (Homo sapiens) (UniProt O94782). In words: Inhibitors of USP1/UAF1: Pilot qHTS (AID 504865).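 For activity change, negative = inhibition: rhodamine fluorescence freed from ubiquitin-rhodamine substrate followed over time; top concentration of the series differs between compounds; % is set by controls: 0 for no effect and ±100 for the full control effect.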 Note: nearly all actives have a fitted effect of over 35% in size. Note: potency is the fitted concentration of half-maximal effect. The method in brief:
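Enzyme-free wells gave the negative control, while test wells held 1nM USP1/UAF1 preincubated with compound for 15 min at room temperature. Ub-Rho at 150nM final started the reaction, and fluorescence at 480/540 nm was recorded kinetically.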

The target in experiment [22] is Cytochrome P450 2C9 (Homo sapiens) (UniProt P11712). In words: qHTS Assay for Inhibitors and Substrates of Cytochrome P450 2C9 (AID 883). Note: potency is the fitted concentration of half-maximal effect; nearly all actives have a fitted effect of over 60% in size. In a few lines: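 Inhibition of CYP2C9 is scored as loss of luminescence, with 57uM sulphaphenazole defining 100% inhibition. Substrate Luciferin-H is used at 100uM, equal to its KM; enzyme at 10nM in 25mM KPO4, 60 min at 37C with NADPH regeneration.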

Several values for one entry are separate records, joined by “and”; a condition that tells them apart may be missing. Identical values can stand only once. A number with no mark means an inactive call. Records with an inconclusive call do not appear. Activity calls are given as the source filed them. Unless noted, calls come from the whole dose curve; as a rule, active = well fitted curve in the direction sought with a large enough effect; inconclusive = small, poorly fitted or top-dose-only effect, or another doubt; inactive = no such curve, though single readings can be large; an effect the other way counts as inactive or inconclusive.

Glucocorticoid receptor (Homo sapiens), sequence (P04150 whole entry, looked up, the tested form may be a part): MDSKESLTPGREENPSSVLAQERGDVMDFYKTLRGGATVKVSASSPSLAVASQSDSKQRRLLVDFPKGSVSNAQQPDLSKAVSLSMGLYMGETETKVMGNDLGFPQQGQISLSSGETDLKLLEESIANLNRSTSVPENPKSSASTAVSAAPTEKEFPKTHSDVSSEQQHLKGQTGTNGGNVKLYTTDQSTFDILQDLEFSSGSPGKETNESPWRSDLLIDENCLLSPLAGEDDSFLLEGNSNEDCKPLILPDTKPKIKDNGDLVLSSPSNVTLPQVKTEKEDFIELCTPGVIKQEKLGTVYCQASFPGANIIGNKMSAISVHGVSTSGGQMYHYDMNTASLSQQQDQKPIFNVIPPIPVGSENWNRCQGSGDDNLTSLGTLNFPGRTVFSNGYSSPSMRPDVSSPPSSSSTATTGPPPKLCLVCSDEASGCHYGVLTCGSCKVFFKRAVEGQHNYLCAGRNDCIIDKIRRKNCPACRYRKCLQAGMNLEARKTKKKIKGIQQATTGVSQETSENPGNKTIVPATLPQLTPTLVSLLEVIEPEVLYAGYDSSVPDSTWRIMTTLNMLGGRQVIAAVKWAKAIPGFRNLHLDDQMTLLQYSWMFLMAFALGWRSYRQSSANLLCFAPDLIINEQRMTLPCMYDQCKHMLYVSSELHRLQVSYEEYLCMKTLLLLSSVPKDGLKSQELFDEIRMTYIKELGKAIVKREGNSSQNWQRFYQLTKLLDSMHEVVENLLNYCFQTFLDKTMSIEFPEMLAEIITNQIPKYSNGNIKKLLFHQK
Cytochrome P450 1A2 (Homo sapiens), sequence (P05177 whole entry, looked up): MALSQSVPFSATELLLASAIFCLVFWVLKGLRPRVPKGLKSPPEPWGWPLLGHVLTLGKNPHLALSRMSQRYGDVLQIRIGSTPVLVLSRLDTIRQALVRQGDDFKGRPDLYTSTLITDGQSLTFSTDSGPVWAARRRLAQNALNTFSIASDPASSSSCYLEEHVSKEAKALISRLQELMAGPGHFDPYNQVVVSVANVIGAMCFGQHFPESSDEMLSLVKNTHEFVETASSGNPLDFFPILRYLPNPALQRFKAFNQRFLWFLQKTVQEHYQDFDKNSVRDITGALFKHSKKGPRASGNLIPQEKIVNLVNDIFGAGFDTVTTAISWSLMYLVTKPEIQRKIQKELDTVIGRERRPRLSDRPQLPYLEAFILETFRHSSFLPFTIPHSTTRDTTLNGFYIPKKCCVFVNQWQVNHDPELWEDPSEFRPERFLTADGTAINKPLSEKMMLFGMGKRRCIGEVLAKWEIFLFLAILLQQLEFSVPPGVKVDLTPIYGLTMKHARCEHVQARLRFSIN
Ubiquitin carboxyl-terminal hydrolase 1 (Homo sapiens), sequence (O94782 whole entry, looked up): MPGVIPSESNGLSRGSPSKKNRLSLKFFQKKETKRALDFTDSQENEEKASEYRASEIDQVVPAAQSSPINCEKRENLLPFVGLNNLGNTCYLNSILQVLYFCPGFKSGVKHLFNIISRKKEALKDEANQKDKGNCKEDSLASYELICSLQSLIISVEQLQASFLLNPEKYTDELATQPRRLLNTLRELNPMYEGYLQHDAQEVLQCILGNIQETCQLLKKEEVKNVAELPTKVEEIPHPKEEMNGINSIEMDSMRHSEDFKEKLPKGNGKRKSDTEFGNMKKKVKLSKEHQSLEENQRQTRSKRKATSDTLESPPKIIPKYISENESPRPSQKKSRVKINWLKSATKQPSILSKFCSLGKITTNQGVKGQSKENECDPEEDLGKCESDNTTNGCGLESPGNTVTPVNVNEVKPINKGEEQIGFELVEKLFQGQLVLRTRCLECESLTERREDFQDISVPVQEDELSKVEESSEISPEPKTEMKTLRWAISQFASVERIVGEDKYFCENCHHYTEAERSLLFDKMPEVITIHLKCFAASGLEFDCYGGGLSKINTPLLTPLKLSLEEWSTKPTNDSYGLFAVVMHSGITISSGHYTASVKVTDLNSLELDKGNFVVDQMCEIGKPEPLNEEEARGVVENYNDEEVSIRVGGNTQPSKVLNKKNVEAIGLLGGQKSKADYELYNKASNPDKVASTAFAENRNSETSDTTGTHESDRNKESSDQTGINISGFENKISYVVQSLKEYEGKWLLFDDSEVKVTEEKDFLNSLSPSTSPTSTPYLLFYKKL
Cytochrome P450 3A4 (Homo sapiens), sequence (P08684 whole entry, looked up): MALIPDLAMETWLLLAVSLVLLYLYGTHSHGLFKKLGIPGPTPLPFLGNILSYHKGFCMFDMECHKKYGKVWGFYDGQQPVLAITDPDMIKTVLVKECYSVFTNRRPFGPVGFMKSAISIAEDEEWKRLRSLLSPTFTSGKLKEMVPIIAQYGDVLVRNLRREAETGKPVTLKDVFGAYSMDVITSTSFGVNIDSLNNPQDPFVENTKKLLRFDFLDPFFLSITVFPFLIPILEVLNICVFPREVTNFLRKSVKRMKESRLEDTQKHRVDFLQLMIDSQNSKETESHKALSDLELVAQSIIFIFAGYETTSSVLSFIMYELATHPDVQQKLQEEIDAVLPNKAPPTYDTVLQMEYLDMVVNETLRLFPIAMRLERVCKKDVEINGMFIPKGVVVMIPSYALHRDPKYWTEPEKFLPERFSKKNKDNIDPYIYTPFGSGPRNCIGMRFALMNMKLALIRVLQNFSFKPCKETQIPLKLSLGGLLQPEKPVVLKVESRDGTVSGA
DNA dC->dU-editing enzyme APOBEC-3G (Homo sapiens), sequence (Q9HC16 whole entry, looked up): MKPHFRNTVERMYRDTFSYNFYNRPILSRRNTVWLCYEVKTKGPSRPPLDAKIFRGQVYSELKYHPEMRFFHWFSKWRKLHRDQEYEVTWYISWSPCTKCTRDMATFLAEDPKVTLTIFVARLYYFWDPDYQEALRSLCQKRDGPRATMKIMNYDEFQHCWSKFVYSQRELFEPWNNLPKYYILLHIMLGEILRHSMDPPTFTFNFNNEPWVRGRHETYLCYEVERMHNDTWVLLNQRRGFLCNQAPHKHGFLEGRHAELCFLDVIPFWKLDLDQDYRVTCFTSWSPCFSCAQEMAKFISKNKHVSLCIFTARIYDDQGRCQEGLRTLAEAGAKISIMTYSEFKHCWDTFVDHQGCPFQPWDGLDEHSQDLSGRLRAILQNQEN
Cytochrome P450 2C19 (Homo sapiens), sequence (P33261 whole entry, looked up): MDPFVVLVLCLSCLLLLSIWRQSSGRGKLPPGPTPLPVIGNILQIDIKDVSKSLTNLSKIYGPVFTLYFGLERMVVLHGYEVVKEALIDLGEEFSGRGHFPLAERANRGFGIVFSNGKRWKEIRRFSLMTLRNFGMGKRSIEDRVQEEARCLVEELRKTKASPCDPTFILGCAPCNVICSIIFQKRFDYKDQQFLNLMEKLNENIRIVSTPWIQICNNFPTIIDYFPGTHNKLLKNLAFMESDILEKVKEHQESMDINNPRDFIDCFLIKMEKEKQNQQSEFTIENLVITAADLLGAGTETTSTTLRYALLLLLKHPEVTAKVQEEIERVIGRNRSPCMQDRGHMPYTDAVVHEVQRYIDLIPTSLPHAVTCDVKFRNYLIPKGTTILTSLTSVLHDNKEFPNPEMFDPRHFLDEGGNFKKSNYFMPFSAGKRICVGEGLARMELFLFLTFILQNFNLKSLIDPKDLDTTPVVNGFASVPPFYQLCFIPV
Muscarinic acetylcholine receptor M1 (Rattus norvegicus), sequence (P08482 whole entry, looked up): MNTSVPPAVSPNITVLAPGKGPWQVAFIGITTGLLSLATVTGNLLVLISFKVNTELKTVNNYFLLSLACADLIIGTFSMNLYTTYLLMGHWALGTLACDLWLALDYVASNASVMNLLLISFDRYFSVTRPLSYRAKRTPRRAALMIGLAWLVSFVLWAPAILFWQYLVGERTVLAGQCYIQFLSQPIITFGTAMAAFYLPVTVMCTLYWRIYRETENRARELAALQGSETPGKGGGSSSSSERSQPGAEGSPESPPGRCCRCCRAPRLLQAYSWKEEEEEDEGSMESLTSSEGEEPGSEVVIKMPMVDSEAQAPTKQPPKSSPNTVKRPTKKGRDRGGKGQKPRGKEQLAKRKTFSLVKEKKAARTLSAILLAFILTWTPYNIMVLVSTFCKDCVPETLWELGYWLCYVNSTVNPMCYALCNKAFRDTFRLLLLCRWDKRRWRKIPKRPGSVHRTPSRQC
Cytochrome P450 2D6 (Homo sapiens), sequence (P10635 whole entry, looked up): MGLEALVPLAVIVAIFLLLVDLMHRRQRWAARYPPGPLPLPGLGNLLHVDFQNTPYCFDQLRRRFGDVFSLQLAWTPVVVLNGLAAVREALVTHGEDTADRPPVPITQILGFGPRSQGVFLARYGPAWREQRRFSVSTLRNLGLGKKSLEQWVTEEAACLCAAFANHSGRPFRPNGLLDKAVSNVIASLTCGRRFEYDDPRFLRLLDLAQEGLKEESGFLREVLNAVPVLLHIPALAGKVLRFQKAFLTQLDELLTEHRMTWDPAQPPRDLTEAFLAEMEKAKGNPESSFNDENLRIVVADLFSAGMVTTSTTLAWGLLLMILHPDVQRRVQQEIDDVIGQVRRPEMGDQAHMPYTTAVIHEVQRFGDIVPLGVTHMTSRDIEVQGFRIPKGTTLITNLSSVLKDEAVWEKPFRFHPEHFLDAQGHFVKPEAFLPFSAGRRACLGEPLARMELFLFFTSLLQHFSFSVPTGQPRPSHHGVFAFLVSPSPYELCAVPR
Alpha-galactosidase A (Homo sapiens), sequence (P06280 whole entry, looked up): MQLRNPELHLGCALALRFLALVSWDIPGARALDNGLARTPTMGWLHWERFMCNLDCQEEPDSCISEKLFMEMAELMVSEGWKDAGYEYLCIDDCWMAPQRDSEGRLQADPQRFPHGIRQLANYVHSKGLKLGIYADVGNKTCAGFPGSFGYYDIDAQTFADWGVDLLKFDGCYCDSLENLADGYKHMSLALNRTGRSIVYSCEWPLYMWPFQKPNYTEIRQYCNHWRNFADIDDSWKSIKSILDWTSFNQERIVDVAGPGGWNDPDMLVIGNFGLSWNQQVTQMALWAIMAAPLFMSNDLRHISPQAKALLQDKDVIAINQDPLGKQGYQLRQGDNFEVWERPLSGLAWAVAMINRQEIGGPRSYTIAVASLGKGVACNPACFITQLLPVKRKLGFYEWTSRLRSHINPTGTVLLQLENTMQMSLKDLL

As to `COc1cccc(OC)c1OCCNC[C@@H]1COc2ccccc2O1`, the activity change, negative = inhibition in experiment [1] is -5.1%. In experiment [2], the activity, negative = inhibition is 9.55%. Also, the Potency is above 46 µM in [3]; above 46 µM in experiment [4]; 2 µM (active) and 2.51 µM (active) in experiment [7]; 0.251 µM (active) in [8]; 0.794 µM (active) in [9]; 10 µM (active) in experiment [10]. Besides, the Potency in experiment [11] was 17.8 µM (active). For the same compound, the Potency entry in [5], in experiment [12], in experiment [16] and in [17] was “inactive” in each case. Moreover, the call in experiment [6], in experiment [13], in experiment [14] and in [15] was inactive.
As to `NS(=O)(=O)c1cccc2c1c([N+](=O)[O-])cc1[nH]c(=O)c(=O)[nH]c12`, the Potency entry in experiment [18], in experiment [5] and in experiment [17] was “inactive” throughout. The Potency in [3] and in experiment [4] was above 46 µM each time.
Take `C[C@@]1(C(=O)O)NCCc2cc(O)c(O)cc21`: the Potency result in [18], in [19], in experiment [20] and in experiment [16] was “inactive” throughout. The Potency is above 46 µM in experiment [3], above 46 µM in experiment [4], 56.2 µM (active) in experiment [21] and 11.9 µM (active) in experiment [17].
On to `Fc1ccc([C@H]2CCNC[C@H]2COc2ccc3c(c2)OCO3)cc1`, for which the results for the Potency in experiment [18], in experiment [3] and in experiment [4] were 3.16 µM (active), above 46 µM and above 46 µM, respectively. Besides, the Potency entry in experiment [5], in experiment [21], in experiment [16] and in [17] was “inactive” in each case.
Consider `CC(C)NC[C@@H](O)COc1ccccc1-n1cccc1`, for which the Potency in [18] is 3.98 µM (active); in experiment [3], above 46 µM; in [4], above 46 µM. Moreover, the Potency entry in experiment [21], in [16] and in experiment [17] was “inactive” throughout.
In the case of `CCCCCN=c1ccn(Cc2ccccc2)c2ccccc12`, the Potency was 25.1 µM (active) in experiment [18]; above 46 µM in experiment [3]; above 46 µM in [4]; 0.316 µM (active) in [22]; 0.251 µM (active) in experiment [9]. The Potency result in experiment [20], in experiment [16] and in experiment [17] was “inactive” each time.
